Reference: PubChem BioAssay (NCATS)
Records with an inconclusive call do not appear. Active and inactive are the calls of the source. The call rests on the fitted dose curve; in most records, active means well fitted curve in the direction sought with a large enough effect; inconclusive means small, poorly fitted or top-dose-only effect, or another doubt; inactive means no such curve, though single readings can be large; an effect the other way counts as inactive or inconclusive.

How the values were obtained:
CRL-7250 = normal cell line; assay: Cytotoxic Profiling of Annotated Libraries Using Quantitative High-Throughput Screening (AID 1296008); conditions: Five cell lines viability, CellTiter-Glo ATP luminescence, 48-72 h; max response: stronger effect = lower value; further: nearly all actives have a fitted effect of over 60% in size; on max response: on the % scale 0 is the no-effect control and ±100 the full control effect
Outline: (§1)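 Compounds were pin-transferred onto cells and incubated 48 or 72 hr at 37 degree Celsius, 95% humidity. CellTiter-Glo was added, plates sat 10 min at room temperature, then ATP-coupled luminescence was imaged as the viability read-out.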

HEK293 = assay: as above; conditions: Five cell lines viability, CellTiter-Glo ATP luminescence, 48-72 h; max response: stronger effect = lower value
Outline: as §1

HaCat [1] = assay: as above; conditions: Five cell lines viability, CellTiter-Glo ATP luminescence, 48-72 h; max response: stronger effect = lower value
Outline: as §1

KB-3-1 = assay: as above; conditions: Five cell lines viability, CellTiter-Glo ATP luminescence, 48-72 h; max response: stronger effect = lower value
Outline: as §1

NIH3T3 = assay: as above; conditions: Five cell lines viability, CellTiter-Glo ATP luminescence, 48-72 h; max response: stronger effect = lower value
Outline: as §1

HACAT [2] = assay: qHTS assay to identify novel small-molecules to repurpose for Merkel cell carcinoma treatment (AID 1296009); conditions: MCC and control cell lines, CellTiter-Glo viability, 72 h; at 44.8 µM (top of the series) unless noted; further: nearly all actives have a fitted effect of over 60% in size
Outline: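 Cells exposed to NPC (8-point) and MIPE (11-point) compound dilutions for 72 hr at 37 degree celsius; viability read by CellTiter-Glo luminescence, normalized to no-cell and DMSO in-plate controls.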

C33A = assay: Primary qHTS to identify gynecologic anti-cancer compounds using libraries of approved drugs and bioactive compounds (AID 1345084); conditions: Gynecologic cancer cell panel viability, ATPlite luminescence, 48 h; series mostly up to 57.5 µM; further: on the % scale 0 is the no-effect control and ±100 the full control effect; nearly all actives have a fitted effect of over 55% in size
Outline: (§2)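 Luminescence from the ATPlite ATP-monitoring reagent indicates viable cell number; lower signal means cytotoxicity. Cells received compound 16 h after seeding and were exposed for 48 h across five concentrations.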

CAOV3 = assay: as above; conditions: Gynecologic cancer cell panel viability, ATPlite luminescence, 48 h; series mostly up to 57.5 µM
Outline: as §2

CASKI = assay: as above; conditions: Gynecologic cancer cell panel viability, ATPlite luminescence, 48 h; series mostly up to 57.5 µM
Outline: as §2

Es-2 = assay: as above; conditions: Gynecologic cancer cell panel viability, ATPlite luminescence, 48 h; series mostly up to 57.5 µM
Outline: as §2

HeLa = assay: as above; conditions: Gynecologic cancer cell panel viability, ATPlite luminescence, 48 h; series mostly up to 57.5 µM
Outline: as §2

Hek293T = assay: as above; conditions: Gynecologic cancer cell panel viability, ATPlite luminescence, 48 h, control line for the selectivity index; series mostly up to 57.5 µM
Outline: as §2

JEG-3 = assay: as above; conditions: Gynecologic cancer cell panel viability, ATPlite luminescence, 48 h; series mostly up to 57.5 µM
Outline: as §2

OV90 = assay: as above; conditions: Gynecologic cancer cell panel viability, ATPlite luminescence, 48 h; series mostly up to 57.5 µM
Outline: as §2

PA-1 = assay: as above; conditions: Gynecologic cancer cell panel viability, ATPlite luminescence, 48 h; series mostly up to 57.5 µM
Outline: as §2

COC(=O)C(Cc1ccccc1)NC(=O)c1ccccc1 (stereo not given)
inactive: max response (CRL-7250) -7.59% | max response (HEK293) -8.19% | outcome (HaCat [1]) | max response (KB-3-1) 6.61% | max response (NIH3T3) -1.1% | outcome (HACAT [2]) | Potency (C33A) | Potency (CAOV3) | outcome (CASKI) | Potency (Es-2) | Potency (HeLa) | Potency (Hek293T) | Potency (JEG-3) | Potency (OV90) | Potency (PA-1)

CC(C)=CCC[C@@](C)(O)[C@H]1CC[C@]2(C)[C@@H]1[C@H](O)CC1[C@@]3(C)CC[C@H](O[C@@H]4O[C@H](CO)[C@@H](O)[C@H](O)[C@H]4O[C@@H]4O[C@H](CO)[C@@H](O)[C@H](O)[C@H]4O)C(C)(C)[C@@H]3CC[C@]12C (stereo not given in full)
inactive: max response (CRL-7250) 4.67% | max response (HEK293) 1.62% | outcome (HaCat [1]) | outcome (KB-3-1) | outcome (NIH3T3) | outcome (HACAT [2]) inactive [at 17.4 µM] | Potency (C33A) | Potency (CAOV3) | outcome (CASKI) | Potency (Es-2) | Potency (HeLa) | Potency (Hek293T) | Potency (JEG-3) | Potency (OV90) | Potency (PA-1)

C/C=C(\C)C(=O)OCC1OC(OC2OC(CO)C(O)C(O)C2O)C(O)C(O)C1O (stereo not given)
inactive: outcome (CRL-7250) | max response (HEK293) -3.96% | outcome (HaCat [1]) | outcome (KB-3-1) | max response (NIH3T3) -3.87% | outcome (HACAT [2]) inactive [at 17.4 µM] | Potency (C33A) | Potency (CAOV3) | outcome (CASKI) | Potency (Es-2) | Potency (HeLa) | Potency (Hek293T) | Potency (JEG-3) | Potency (OV90) | Potency (PA-1)

O=C(NCCN1CCCC1)c1cc(-c2ccc(CN3CCOCC3)cc2)nc2ccc(F)cc12
inactive: max response (CRL-7250) 3.26% | max response (HEK293) 2.05% | outcome (HaCat [1]) | outcome (KB-3-1) | max response (NIH3T3) 1.71% | outcome (HACAT [2]) inactive [at 17.4 µM] | Potency (C33A) | Potency (CAOV3) | outcome (CASKI) | Potency (Es-2) | Potency (HeLa) | Potency (Hek293T) | Potency (JEG-3) | Potency (OV90) | Potency (PA-1)

C[C@@H]1O[C@@H](OC2C(CO)OC(OCC3OC(OC(=O)[C@]45CCC(C)(C)CC4C4=CCC6[C@@]7(C)CC[C@@H](O)[C@](C)(C(=O)O)C7CC[C@@]6(C)[C@]4(C)CC5)C(O)C(O)C3O)C(O)C2O)[C@H](O)[C@H](O)[C@H]1O (stereo not given in full)
inactive: outcome (CRL-7250) | max response (HEK293) 2.84% | outcome (HaCat [1]) | max response (KB-3-1) -3.25% | max response (NIH3T3) -0.476% | outcome (HACAT [2]) inactive [at 9.27 µM] | activity change, negative = cytotoxicity (C33A) 1.71% [at 11.6 µM] | activity change, negative = cytotoxicity (CAOV3) 16.7% [at 11.6 µM] | activity change, negative = cytotoxicity (CASKI) -0.233% [at 11.6 µM] | activity change, negative = cytotoxicity (Es-2) -9.93% [at 11.6 µM] | activity change, negative = cytotoxicity (HeLa) 4.67% [at 11.6 µM] | activity change, negative = cytotoxicity (Hek293T) 5.6% [at 11.6 µM] | activity change, negative = cytotoxicity (JEG-3) 7.96% [at 11.6 µM] | activity change, negative = cytotoxicity (OV90) 8.36% [at 11.6 µM] | activity change, negative = cytotoxicity (PA-1) 29.2% [at 11.6 µM]

CC1=C2C[C@@]3(C)C(CCC[C@@H]3C)C(O)C2(O)OC1=O (stereo not given in full)
inactive: max response (CRL-7250) -37.7% | max response (HEK293) -7.76% | outcome (HaCat [1]) | max response (KB-3-1) -14% | max response (NIH3T3) -21.1% | outcome (HACAT [2]) | Potency (C33A) | Potency (CAOV3) | outcome (CASKI) | Potency (Es-2) | Potency (HeLa) | Potency (Hek293T) | Potency (JEG-3) | Potency (OV90) | Potency (PA-1)

Cc1ccc(-c2c(-c3nn(C)c4ncnc(N5CCC(N6CCCCC6)C5)c34)cnn2C)cc1 (stereo not given)
inactive: outcome (CRL-7250) | max response (HEK293) -1.32% | outcome (HaCat [1]) | outcome (KB-3-1) | max response (NIH3T3) 4.76% | outcome (HACAT [2]) | Potency (C33A) | Potency (CAOV3) | outcome (CASKI) | Potency (Es-2) | Potency (HeLa) | Potency (Hek293T) | Potency (JEG-3) | Potency (OV90) | Potency (PA-1)

COC(=O)C1=COC(OC2OC(CO)C(O)C(O)C2O)C2C(COC(=O)/C=C/c3ccc(O)cc3)C(O)C(O)C12 (stereo not given)
inactive: outcome (CRL-7250) | max response (HEK293) 0.595% | outcome (HaCat [1]) | outcome (KB-3-1) | max response (NIH3T3) -5.08% | outcome (HACAT [2]) inactive [at 17.4 µM] | Potency (C33A) | Potency (CAOV3) | outcome (CASKI) | Potency (Es-2) | Potency (HeLa) | Potency (Hek293T) | Potency (JEG-3) | Potency (OV90) | Potency (PA-1)

CC(C)CC(c1c(O)c(C=O)c(O)c(C=O)c1O)C1CCC(C)(O)C2CC(C(C)(C)O)CCC12C (stereo not given)
inactive: max response (CRL-7250) -4.35% | max response (HEK293) -7.48% | outcome (HaCat [1]) | outcome (KB-3-1) | max response (NIH3T3) 0.233% | outcome (HACAT [2]) inactive [at 17.4 µM] | Potency (C33A) | Potency (CAOV3) | outcome (CASKI) | Potency (Es-2) | Potency (HeLa) | Potency (Hek293T) | Potency (JEG-3) | Potency (OV90) | Potency (PA-1)

COc1cccc(C(=O)NCCNc2nc3cc(C)cc(C)c3cc2C#N)c1
inactive: max response (CRL-7250) -1.46% | max response (HEK293) -19% | outcome (HaCat [1]) | max response (KB-3-1) 5.87% | max response (NIH3T3) -4.31% | outcome (HACAT [2]) | Potency (C33A) | Potency (CAOV3) | outcome (CASKI) | Potency (Es-2) | Potency (HeLa) | Potency (Hek293T) | Potency (JEG-3) | Potency (OV90) | Potency (PA-1)

COC(=O)C[C@H]1C(C)(C)[C@H](OC(=O)C(C)C)C2CC3=C4CC(=O)O[C@@H](c5ccoc5)[C@]4(C)CCC3[C@@]1(C)C2=O (stereo not given in full)
inactive: max response (CRL-7250) 2.69% | max response (HEK293) -10.8% | outcome (HaCat [1]) | max response (KB-3-1) -0.987% | max response (NIH3T3) 1.73% | outcome (HACAT [2]) inactive [at 17.4 µM] | Potency (C33A) | Potency (CAOV3) | outcome (CASKI) | Potency (Es-2) | Potency (HeLa) | Potency (Hek293T) | Potency (JEG-3) | Potency (OV90) | Potency (PA-1)
